SW480 rereplic: induces DNA re-replication in SW480 colon adenocarcinoma cells; Potency, µM (titrated, usually from 46.1 µM), hits mostly activators; 1.8% of 340,000 active; SW480 DNA re-replication, Hoechst DNA content imaging, 48 h; further: nearly all actives have a fitted effect of over 55% in size
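Readout is total intensity of Hoechst-stained nuclei, excited at 405 nm and collected at 500-530 nm. Compound treatment lasted 48 hr at 37 C in 5% CO2 before staining.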
KB-V1 MDR tox: KB-V1 MDR subline cytotoxicity; KB-V1 MDR cells viability, CellTiter-Glo, 72 h; AID 1347076; Potency, µM (titrated, usually from 46.1 µM), actives largely listed as cytotoxic; 3.4% of 400,000 active; further: nearly all actives have a fitted effect of over 60% in size
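Drug-selected KB-V1 cells, grown in DMEM lacking phenol red with 10% FBS, receive compound titrations; after three days at 37 degrees C, surviving cell ATP is quantified by CellTiter-Glo luminescence and responses normalized and curve-fitted.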
MCF10A rereplic: induces DNA re-replication in MCF 10a normal breast cells; MCF 10A DNA re-replication, Hoechst nuclear intensity, 48 h; Potency, µM (series often up to 46.1 µM), most hits filed as activators; 2.9% of 350,000 active; AID 624296; further: nearly all actives have a fitted effect of over 50% in size
KB-3-1 tox: kills parental KB-3-1 adenocarcinoma cells; KB-3-1 viability, CellTiter-Glo ATP luminescence, 72 h; Potency, µM (highest dose often 46.1 µM), actives largely listed as cytotoxic; 1.4% of 400,000 active; further: nearly all actives have a fitted effect of over 60% in size
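Cytotoxicity in the drug-sensitive parental line KB-3-1 was scored as loss of CellTiter-Glo luminescence following 72 h incubation with compound. Values come from curve fitting of normalized concentration-response data.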
ELG1 repair inh: blocks ELG1-dependent DNA repair in HEK293T cells | 2.3% of 330,000 active | Potency, µM (top dose mostly 46.1 µM), most hits filed as inhibitors | HEK293T ELG1-luciferase reporter, luminescence, 16 h; DNA damage induced by 5-fluorouridine; further: nearly all actives have a fitted effect of over 55% in size
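Step one: seed 2,000 cells per well. Step two: pin-transfer compound or DMSO alongside 5-fluorouridine. Step three: incubate 16 hr, 37 °C, 5% CO2. Step four: add ONE-Glo, wait 30 min, read luminescence.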
Each line names hits and unclear results; the compound was inactive in the other large screens. Sampled rows, rich in hits. Any-hit rate of the full collection: about 8.1%. The call rests on the fitted dose curve; in most records, active means well fitted curve in the direction sought with a large enough effect; inconclusive means small, poorly fitted or top-dose-only effect, or another doubt; inactive means no such curve, though single readings can be large; an effect the other way counts as inactive or inconclusive.

O=C(CCn1c(=O)[nH]c2ccsc2c1=O)N(CCc1ccccc1)Cc1ccccc1	KB-V1 MDR tox 21µM, KB-3-1 tox inconclusive, ELG1 repair inh inconclusive
O=C(OCCN1C(=O)c2cccc3c(N4CCOCC4)ccc(c23)C1=O)c1ccccc1Cl	SW480 rereplic inconclusive, KB-3-1 tox inconclusive, ELG1 repair inh 12µM
COc1ccc(CC(=O)Nc2cccc(S(=O)(=O)N3CCOCC3)c2)cc1OC	KB-3-1 tox inconclusive
CCOCCCNC(=S)NCCCNc1nc2c(C)cc(C)cc2cc1C#N	none
COCCN(CCOC)S(=O)(=O)c1ccc(C(=O)Nc2sc3c(c2C(N)=O)CCCCC3)cc1	KB-V1 MDR tox 2.9µM, ELG1 repair inh inconclusive
Cc1cc(C)nc(NS(=O)(=O)c2ccc(NC(=O)c3ccccc3[N+](=O)[O-])cc2)n1	none
Cc1ccc(S(=O)(=O)CCOC(=O)CNC(=O)OCc2ccccc2)cc1	none (no result: SW480 rereplic, MCF10A rereplic, ELG1 repair inh)
CC(C)Cc1ccc(C(C)CC2=CCC(CN(C)C)C2=O)cc1 (stereo not given)	SW480 rereplic inconclusive, KB-V1 MDR tox inconclusive, MCF10A rereplic 6.5µM, KB-3-1 tox inconclusive (no result: ELG1 repair inh)
CCc1cccc2c(C(=O)CN3C(=O)N(C)C4(CCCCC4)C3=O)c[nH]c12	MCF10A rereplic 5.2µM, KB-3-1 tox inconclusive, ELG1 repair inh inconclusive
O=C(CSc1nnnn1-c1ccccc1F)NNC(=O)c1ccco1	MCF10A rereplic inconclusive
Cc1ccccc1CN1CCN(C2CCC2)CC1CCO (stereo not given)	SW480 rereplic inconclusive
CCc1ccc(C2=NN(S(C)(=O)=O)C(c3cccs3)C2)cc1 (stereo not given)	KB-V1 MDR tox 15µM, KB-3-1 tox inconclusive, ELG1 repair inh inconclusive
O=C(c1ccco1)N1N=C(c2ccc(Br)cc2)CC1c1ccco1 (stereo not given)	ELG1 repair inh 11µM
Cc1ccccc1CNC(=O)c1ccc2c(c1)c(C)c(C)n2C	none (no result: SW480 rereplic, MCF10A rereplic, ELG1 repair inh)
O=C1/C(=C/c2cccc(Br)c2)SC(=S)N1/N=C/c1cc([N+](=O)[O-])ccc1O	MCF10A rereplic inconclusive
CCn1nc(C(=O)NNC(=O)c2ccc(OC(F)F)cc2)c2ccccc2c1=O	KB-V1 MDR tox 16µM, KB-3-1 tox inconclusive
CC1(C(=O)NCCc2c[nH]c3ccccc23)CCN1Cc1csc2ccccc12 (stereo not given)	none (no result: SW480 rereplic, MCF10A rereplic, ELG1 repair inh)
CN(Cc1ccc(F)cc1)C(=O)C(Cc1ccccc1)NC(=O)c1ccccc1 (stereo not given)	KB-V1 MDR tox 10.3µM, ELG1 repair inh inconclusive
COC(=O)[C@@]12C[C@@H](CC(=O)NCc3cccc(C(F)(F)F)c3)C(=O)N(CCc3ccc(OC)c(OC)c3)C1=CCC(C)(C)C2	KB-V1 MDR tox 16µM, KB-3-1 tox inconclusive (no result: SW480 rereplic, MCF10A rereplic, ELG1 repair inh)
Cc1ccc(/C=C(\NC(=O)c2ccccc2)C(=O)OCc2ccccc2)cc1	KB-V1 MDR tox 16µM
CC(=O)c1c(CSc2ccccc2)oc2ccc(O)c(CN(C)C)c12	SW480 rereplic 13µM, MCF10A rereplic inconclusive
COc1ccc(CN2C[C@H](Cc3ccccc3)[C@@H](CC(=O)Nc3ccccc3)C2=O)cc1	KB-V1 MDR tox inconclusive, ELG1 repair inh inconclusive
CC(C)(C)C1CCc2onc(C(=O)Nc3cnn(Cc4ccc(F)cc4)c3)c2C1 (stereo not given)	SW480 rereplic inconclusive, KB-V1 MDR tox 2.6µM, MCF10A rereplic inconclusive
CS(=O)(=O)c1ccc(C(=O)OCC(=O)Nc2cccnc2Cl)cc1[N+](=O)[O-]	SW480 rereplic inconclusive, MCF10A rereplic 3.66µM, KB-3-1 tox inconclusive, ELG1 repair inh inconclusive
CCc1cc(C(=O)NC2CCCN(Cc3ccccc3F)C2)n(C)n1 (stereo not given)	SW480 rereplic 2.1µM, KB-V1 MDR tox inconclusive, ELG1 repair inh inconclusive
CN=c1sc(C(=O)Nc2ccccc2)c(C)n1C	none
CCOc1ccc(NC(=O)COc2ccc(C(=O)NCc3cccc(OC)c3)cc2OC)cc1	none
CN(Cc1ccccc1)C(=S)NC(=O)c1ccc(-c2ccccc2)cc1	ELG1 repair inh inconclusive
COC(=O)c1ccccc1-n1cc2c(c1-c1cccc(C)c1)c(=O)n(C)c(=O)n2C	none (no result: SW480 rereplic, MCF10A rereplic, ELG1 repair inh)
O=C(NCC(c1ccco1)N1CCCCC1)c1cccc(S(=O)(=O)Nc2ccc(F)cc2)c1 (stereo not given)	none
CCN(CC)c1cc(C)c(/C=C/c2ccnc3ccccc23)cc1C	KB-V1 MDR tox inconclusive, KB-3-1 tox 12µM (no result: SW480 rereplic, MCF10A rereplic, ELG1 repair inh)
CC(OC(=O)CC1Sc2ccccc2NC1=O)C(=O)N(C)Cc1ccccc1 (stereo not given)	none (no result: ELG1 repair inh)
CC(=O)N1N=C(c2c(-c3ccccc3)c3cc(C)ccc3[nH]c2=O)CC1c1ccco1 (stereo not given)	MCF10A rereplic inconclusive, ELG1 repair inh 23µM
CC(Oc1ccccc1F)C(=O)/C=C/N(C)C (stereo not given)	KB-V1 MDR tox inconclusive
CC(C)Cn1c(=O)c(C(=O)Nc2cnccn2)c(O)c2ccccc21	none
Cc1onc(-c2ccccc2)c1C(=O)c1c[nH]c(C(=O)NCc2ccccn2)c1	KB-V1 MDR tox inconclusive, KB-3-1 tox inconclusive, ELG1 repair inh 16µM
C[C@H](NC(=O)c1ccco1)C(=O)Nc1nnc(SCc2ccccc2)s1	MCF10A rereplic inconclusive
CCOc1cc(CNCc2ccccc2)ccc1OCC(=O)NC1CCCCC1	SW480 rereplic inconclusive (no result: KB-V1 MDR tox, KB-3-1 tox)
Cc1cc2nn(-c3ccc(Cl)cc3)nc2cc1N	SW480 rereplic 23µM, MCF10A rereplic 21µM, ELG1 repair inh inconclusive
COc1ccccc1/C=C/C=N/NC(=O)CCn1cnc2ccccc21	SW480 rereplic 21µM, MCF10A rereplic inconclusive, ELG1 repair inh inconclusive
CC1(C)Cc2nc3sc4c(SCC(=O)NCc5ccco5)ncnc4c3cc2CO1	SW480 rereplic 3.3µM, KB-V1 MDR tox inconclusive, MCF10A rereplic 3.3µM, KB-3-1 tox 4.6µM, ELG1 repair inh inconclusive
N#CC1=C(N)NC(SCc2ccc(F)cc2)=C(C#N)C12CCCCC2	SW480 rereplic inconclusive, KB-V1 MDR tox inconclusive, MCF10A rereplic 8.2µM, KB-3-1 tox 23µM, ELG1 repair inh inconclusive
FC(F)(F)c1cc(Cl)c2nc(-c3ccccc3)c(Cc3cccc(Cl)c3)n2c1	KB-V1 MDR tox inconclusive (no result: SW480 rereplic, MCF10A rereplic, ELG1 repair inh)
CCCCN(CC)C(=O)CSc1nc2ccccc2c(=O)n1Cc1ccco1	none (no result: SW480 rereplic, MCF10A rereplic, ELG1 repair inh)
Cc1nnc(NC(=O)c2ccc3c(c2)C(=O)N(CC2CCCO2)C3=O)s1 (stereo not given)	SW480 rereplic inconclusive, MCF10A rereplic 12µM, ELG1 repair inh inconclusive
COc1cccc(N2CCN(c3c(C#N)c(C(F)(F)F)nn3C)CC2)c1	KB-V1 MDR tox 13µM, ELG1 repair inh 15µM

Source: PubChem
